DT40 TDP1 CPT = growth inhibition of DT40 Tdp1-/-;hTDP1 cells with camptothecin (screen for TDP1 inhibitors); Potency, µM (titrated, usually from 46.2 µM), for the others: at the top dose activity change, negative = growth inhibition, usual class: inhibitors; chicken DT40 Tdp1-/-;hTDP1 cells + 20 nM CPT, ATP luminescence, 48 h; AID 686979; hit rate 12% among 420,000; further: potency means the concentration at half of the fitted maximal effect; on the % scale 0 is the no-effect control and ±100 the full control effect; nearly all actives have a fitted effect of over 55% in size
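Chicken DT40 Tdp1-/- cells complemented with human TDP1, 400 cells/well, exposed to compounds plus 20 nM camptothecin for at least 48 h at 37 C; viability read as ATP content by CellTiter-Glo luminescence.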
TGFb inhibitor = inhibitors of TGF-b signaling. hit rate 1.2% among 410,000. Potency, µM (highest dose often 46.1 µM), for the others: top-dose activity, negative = inhibition, most hits filed as inhibitors. HepG2 CAGA-GFP TGF-b/SMAD3 reporter, GFP fluorescence, 18 h; TGF-beta stimulated, 500 pg/mL final. AID 588855; further: potency means the concentration at half of the fitted maximal effect; on the % scale 0 is the no-effect control and ±100 the full control effect; nearly all actives have a fitted effect of over 65% in size
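Inhibition of TGF-beta-driven CAGA-GFP reporter expression in HEPG2 cells is measured by cellular GFP fluorescence after 18 h stimulation with 500 pg/mL recombinant TGF-beta in 1% FBS medium at 37 degrees C.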
TDP1 block = inhibitors of human tyrosyl-DNA phosphodiesterase TDP1 | Q9NUW8 | recombinant TDP1, AlphaScreen DNA substrate cleavage | Potency, µM (series often up to 130 µM), inactives show top-dose activity change, negative = inhibition, actives largely listed as inhibitors | hit rate 0.28% among 350,000 | AID 485290; further: potency means the concentration at half of the fitted maximal effect; on the % scale 0 is the no-effect control and ±100 the full control effect; nearly all actives have a fitted effect of over 40% in size
Target sequence (Q9NUW8 whole entry, looked up): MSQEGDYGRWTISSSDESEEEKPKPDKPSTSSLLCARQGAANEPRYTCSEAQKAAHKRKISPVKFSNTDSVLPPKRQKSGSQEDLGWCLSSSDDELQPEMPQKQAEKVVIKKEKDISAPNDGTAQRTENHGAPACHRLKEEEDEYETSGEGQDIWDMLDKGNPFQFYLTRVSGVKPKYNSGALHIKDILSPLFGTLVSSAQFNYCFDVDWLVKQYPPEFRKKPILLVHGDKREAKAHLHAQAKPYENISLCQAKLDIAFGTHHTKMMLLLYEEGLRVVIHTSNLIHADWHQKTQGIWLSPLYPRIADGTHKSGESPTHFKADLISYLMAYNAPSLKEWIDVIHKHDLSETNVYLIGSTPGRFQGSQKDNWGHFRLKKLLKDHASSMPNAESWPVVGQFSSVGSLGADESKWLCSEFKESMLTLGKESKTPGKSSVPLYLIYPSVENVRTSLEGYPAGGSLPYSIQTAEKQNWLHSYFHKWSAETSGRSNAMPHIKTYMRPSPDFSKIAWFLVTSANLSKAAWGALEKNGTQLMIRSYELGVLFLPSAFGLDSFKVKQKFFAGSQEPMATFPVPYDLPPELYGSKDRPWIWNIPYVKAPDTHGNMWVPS
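Tdp1 1 nM final; 15 min RT w/ cpd; substrate 15 nM, 5 min; beads 10 ug/ml, 10 min; AlphaScreen read. Neg ctrl: no enzyme.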
IL-1B inflam inh = blocks inflammasome-driven IL-1 beta release | hit rate 4.7% among 360,000 | activity change, % at 57.5 µM | THP-1 LPS/ATP IL-1B secretion, AlphaLISA, 16 h; hits give low values; in the data active means activity change below about -50%; inconclusive means mostly about -30% to -49%; further: on the % scale 0 is the no-effect control and ±100 the full control effect
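THP-1 cells pretreated 1 hr with compounds (up to 57.5 uM final), then stimulated with LPS (250 ng/mL final) plus ATP (1.25 mM final); secreted IL-1B measured by AlphaLISA after 16 hr, decreased signal indicating inhibition.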
HepG2 tox = counter-screen for TGF-b inhibitors: cytotoxicity in HepG2 cells; HepG2 CAGA-GFP viability, ATP luminescence, 18 h; AID 588856; hit rate 0.76% among 410,000; Potency, µM (top dose mostly 46.1 µM), for inactives: at the highest dose activity change, negative = cytotoxicity, most hits filed as cytotoxic; further: potency means the concentration at half of the fitted maximal effect
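HepG2 CAGA-GFP cells (1000/well, DMEM with 1% FBS) received compound, then TGF-beta at 500 pg/mL final, and were incubated 18 hours at 37 degrees C. Viability was read by CellTiter-Glo luminescence. Media-only wells were set as complete cell-killing and DMSO as no toxicity.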
TDP1 cell noCPT = qHTS for Inhibitors of human tyrosyl-DNA phosphodiesterase 1 (TDP1): qHTS in cells in absence of CPT. DT40 Tdp1-/- hTDP1 cells, no CPT, ATP luminescence, 48 h. Potency, µM (series often up to 46.2 µM), inactives show at the top dose activity change, negative = growth inhibition, most hits filed as inhibitors. hit rate 15% among 420,000; further: potency means the concentration at half of the fitted maximal effect; on the % scale 0 is the no-effect control and ±100 the full control effect; nearly all actives have a fitted effect of over 55% in size
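Chicken DT40 Tdp1-/- cells stably complemented with human TDP1 were seeded at 400 cells/well with DMSO in place of 20 nM camptothecin. After compound pinning, cells grew at least 48 hr at 37 °C; viability read by CellTiter-Glo luminescence.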
The depositor's hits bear a star; i = inactive; ? = inconclusive; . = not tested or not shown; [ ] = another dose, or the depositor's remark. Sampled rows, rich in hits. Any-hit rate of the full collection: about 18%. Unless noted, the call rests on the fitted dose curve; in most records, active means well fitted curve in the direction sought with a large enough effect; inconclusive means small, poorly fitted or top-dose-only effect, or another doubt; inactive means no such curve, though single readings can be large; an effect the other way counts as inactive or inconclusive.

SMILES | DT40 TDP1 CPT | TGFb inhibitor | TDP1 block | IL-1B inflam inh | HepG2 tox | TDP1 cell noCPT
Cc1ccc2nc(N(CCCN(C)C)C(=O)c3ccco3)sc2c1 | ? | -9% | 5% | -11 | -25% | ?
Cc1cccc([N+](=O)[O-])c1C | . | . | 4% | . | . | .
CC(C)CN(C(=O)C1COc2ccccc2O1)c1c(N)n(CC(C)C)c(=O)[nH]c1=O (configuration not stated) | 0% | 5% | -4% | -26 | 3% | 19%
O=C(CSc1nnc(-c2ccccc2F)o1)NC(=O)Cc1ccccc1 | -15% | -16% | 1%[56.1 µM] | 14 | -17% | 27%
COc1ccc(NC(=O)c2ccc3c(c2)n(C)c(=O)n3C)cc1 | -29% | 30% | 3% | -56* | -18% | -15%
COc1ccc2sc(-c3ccc(N(C)C)cc3)c(C#CCCO)c2c1 | ? | -1% | 4% | -9 | -19% | 16µM*
C/C(CCN1CCc2nc(-c3ccccc3)c(-c3ccccc3)cc2C1)=N\O[C@@H](C)CN1CCCCc2nc(C)c(C)cc21 | . | . | 5%[21 µM] | . | . | .
CCS(=O)(=O)N1CCC(NC(=O)C(Cc2ccc(OC)c(OC)c2)NC(C)=O)CC1 (configuration not stated) | -1% | 1% | . | 10 | 12% | 6%
CC(C)C(CCNCc1ccccn1)c1ccc(Cl)cc1 (configuration not stated) | ? | ? | . | . | -15% | 13µM*
CCCOc1ccc(F)cc1-c1cc(C(=O)NCc2cc(OC)cc(OC)c2)[nH]n1 | 18µM* | ? | . | -21 | -48% | ?
c1csc(-c2nc(N3CCOCC3)c3ccccc3n2)c1 | ? | 5% | . | -17 | -27% | ?
Cc1ccc(C(=O)Nc2ccc(-c3csc(C)n3)cc2)cc1 | 7% | 18% | -1% | -15 | -23% | -29%
CCOc1cccc(CNn2cnnc2)c1OCc1ccccc1Cl | -18% | 23% | 3% | -7 | 1% | -29%
O=C(CCNS(=O)(=O)c1ccc2c(c1)CCN2C(=O)C1CC1)N1CCN(c2cccc(Cl)c2)CC1 | 5.8µM* | -30% | 4% | . | -26% | 9.2µM*
O=C1NC(CCc2ccccc2)C(=O)N1CCOc1cccc(Br)c1 (configuration not stated) | -19% | ? | 9% | -8 | -15% | -16%
Cc1csc2c(NC3CCN(Cc4ccccc4)CC3)ncnc12 | 23µM* | -2% | 4% | -19 | 13% | 16µM*
COCCNC(=O)c1c(N)n(/N=C/c2cccs2)c2nc3ccccc3nc12 | ? | 3% | 2% | -3 | -14% | 16µM*
CCn1c2ccccc2c2cc(CN3CCN(S(=O)(=O)Cc4ccccc4)CC3)ccc21 | ? | 0% | -3% | 34 | -24% | 15µM*
Cc1ccc(OCc2nnc(SCc3nc4ccccc4[nH]3)n2Cc2ccco2)cc1 | 15µM* | -11% | 4% | -19 | -3% | 18µM*
COc1cc(OC)cc(C(=O)NNC(=O)CCNC(=O)c2ccc(Br)cc2)c1 | -11% | 0% | 0% | 1 | -9% | 10%
Cc1[nH]c2ccccc2c1CN1CCc2ccccc2C1 | 10µM* | -11% | -5% | ? | -27% | 12µM*
COc1ccc(C)cc1S(=O)(=O)N1CCCC(C(=O)NCc2ccccn2)C1 (configuration not stated) | 2% | 6% | 1% | i | 26% | -5%
Cc1c(C(=O)N2CCCC2)oc2c1-c1nn(CC(=O)NCc3ccccc3F)cc1CC2 | ? | ? | 3% | . | -20% | ?
S=C(NCC1COc2ccccc2O1)Nc1ccccc1 (configuration not stated) | -18% | -1% | -1% | -29 | -3% | ?
c1ccc(-c2cc3c(N4CCN(c5ncccn5)CC4)ncnc3s2)cc1 | ? | -3% | -7% | 3 | -16% | ?
SMILES | DT40 TDP1 CPT | TGFb inhibitor | TDP1 block | IL-1B inflam inh | HepG2 tox | TDP1 cell noCPT
CCC(=O)N1CCc2cc(OC)c(OC)cc2C1COc1ccc(OC)cc1 (configuration not stated) | -16% | ? | -1% | -5 | 6% | -20%
CCCCOC(=O)n1c(SCC(=O)N(CC)CC)nc2ccccc21 | 21µM* | -5% | 5% | -20 | 3% | ?
CC(=O)c1ccc(N2CCN(c3ncnc4c3c(-c3ccccc3)cn4-c3ccc(Cl)cc3)CC2)cc1 | ? | 6% | 10% | . | -7% | ?
Cc1coc2c(C)c3oc(=O)c(CCC(=O)NCCc4ccccc4)c(C)c3cc12 | 13µM* | -20% | -2% | . | -28% | 16µM*
O=C(CCNC(=O)N1CC(=O)Nc2ccccc21)Nc1cccc(Cl)c1 | -20% | 2% | 4% | 50 | -6% | 20%
COC1CCCN(C(=O)c2ccc(OC3CCN(S(=O)(=O)N(C)C)CC3)cc2)C1 (configuration not stated) | -25% | 12% | 2% | 2 | 1% | ?
CC(NC(=O)Cn1cc(Br)c([N+](=O)[O-])n1)c1ccccc1 (configuration not stated) | -13% | -1% | . | 1 | 18% | ?
O=S(=O)(c1ccc(Br)cc1)N1CCCN(Cc2cccc(F)c2)CC1 | -10% | 10% | -1% | -56* | -6% | ?
CCc1ccccc1Nc1cc(C(=O)NC2CCC(C)CC2)c2ccccc2n1 (configuration not stated) | 12µM* | 1% | 7% | . | -22% | ?
Cc1cc2nc(-c3ccc(SCC(=O)Nc4ccc5c(c4)OCCO5)nc3)[nH]c2cc1C | 23µM* | -13% | 0% | -5 | -43% | 23µM*
COc1ccccc1CNC(=O)c1oc2ccc(S(=O)(=O)N3CCCCC3)cc2c1C | 6.5µM* | -15% | 5% | . | -17% | 7.3µM*
NC(=S)N1OC[C@@H]2COc3ccc4ccccc4c3[C@@H]21 | 18µM* | ? | 6% | -93* | -23% | 18µM*
COc1ccc(-c2oc3ccc(-c4ccc(OC)nc4)cc3c2-c2ccc(OC)cc2)cc1 | ? | 11% | . | -7 | 6% | 15µM*
COc1ccc(CSc2nnc3n(C)c(=O)c4c5c(sc4n23)CCCC5)cc1 | . | . | -3% | . | . | .
